PubChem BioAssay (Tox21)
Records with an inconclusive call do not appear. Calls of active or inactive are those of the source. Unless noted, calls follow the shape of the dose curve; as a rule, active = well fitted curve in the direction sought with a large enough effect in the repeat runs; inconclusive = weak or mixed curves; inactive = no such curve, though single readings can be large; an effect the other way counts as inactive or inconclusive.

Tests used:
[1] = qHTS assay to identify small molecule antagonists of the estrogen related receptor (ERR) signaling pathway - cell viability counter screen (AID 1224818);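 also: series mostly up to about 46 µM; viability measured after 17.5 h of compound exposure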
Method in brief: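 In the same ERR cell assay, compound-treated wells (17.5 h, 37 C) were multiplexed with a fluorogenic viability reagent, CellTiter-Fluor, read after 30 min to flag cytotoxic substances.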

[2] = qHTS assay to identify small molecule antagonists of the estrogen related receptor (ERR) signaling pathway (AID 1224819;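 also: luminescence from an ERR-driven luciferase reporter measured with One-Glo reagent; series mostly up to about 46 µM; nearly all actives have a fitted effect of over 50% in size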)
Method in brief: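 qHTS in ERR cells, 2,000/well, 1536 format. Cpd (DMSO) added after 6 h settle, 18 h 37 C. One-Glo luminescence, 30 min RT.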

[3] = qHTS assay to identify small molecule agonists of the estrogen related receptor (ERR) signaling pathway (AID 1224820)
Method in brief: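 Cells: ERR line from NTP, 2,000/well. Pre-incubation 6 h, 37 C/5% CO2. Compound (DMSO) pin transfer, 18 h 37 C. One-Glo, 30 min RT, luminescence.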

[4] = system: estrogen-related receptor alpha (ERRalpha) with PGC-1alpha coactivator, human; test: qHTS assay to identify small molecule antagonists of the estrogen related receptor signaling pathway with the pleiotropic PPARgamma coactivator (PGC) (AID 1224821; calls by dose curve;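 also: series mostly up to about 46 µM; lower luminescence signal means antagonism of PGC/ERR signalling; nearly all actives have a fitted effect of over 50% in size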)
Method in brief: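 Luminescent read-out (One-Glo, 30 min at room temperature) following 18 h treatment of PGC/ERR cells at 37 C with compounds delivered in DMSO. Cells had settled 6 h at 37 C/5% CO2 before dosing.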

[5] = qHTS assay to identify small molecule antagonists of the estrogen related receptor signaling pathway with the pleiotropic PPARgamma coactivator (PGC) cell viability counter screen (AID 1224822; also: series mostly up to about 46 µM)
Method in brief: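 Compounds in DMSO, with positive and negative controls, were applied to PGC/ERR cells (2,000/well) and left 17.5 h at 37 C before CellTiter-Fluor detection.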

[6] = qHTS assay to identify small molecule agonists of the estrogen related receptor signaling pathway with the pleiotropic PPARgamma coactivator (PGC) (AID 1224823)
Method in brief: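 Steps: plate PGC/ERR cells at 2,000 cells/well; incubate 6 h, 37 C/5% CO2; pin-transfer compounds (DMSO); incubate 18 h, 37 C; add One-Glo; 30 min RT; read luminescence.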

Measured: Potency

CCCN(CCC)C1Cc2cc(OC)c(OC)cc2C1
inactive: all assays above

NC(CCP(=O)(O)O)C(=O)O (configuration not stated)
inactive: all assays above

CCCN(CCC)C1CCc2ccc(O)cc2C1 (configuration not stated)
inactive: all assays above

CC(C)(O)[C@@H]1[C@H]2OC(=O)[C@@H]1[C@]1(O)C[C@H]3O[C@]34C(=O)O[C@H]2[C@]14C (tested in a mixture with another compound)
inactive: all assays above

NC(=O)c1cc(N2CC2)c([N+](=O)[O-])cc1[N+](=O)[O-]
inactive: all assays above

CN1CCC(c2c[nH]c3ccc(O)cc23)CC1
inactive: all assays above

NCCc1c[nH]c2ccc(C(N)=O)cc12
inactive: all assays above

CC1=NN=C(c2ccc(N)cc2)c2cc3c(cc2C1)OCO3
inactive: all assays above

CCN(CC)c1ncnc2c1ncn2[C@@H]1O[C@H](COP(=O)(O)OP(=O)(O)C(Br)(Br)P(=O)(O)O)[C@@H](O)[C@H]1O
inactive: all assays above

C[N+]1(C)CCC(OC(=O)C(c2ccccc2)c2ccccc2)CC1
inactive: all assays above

CC(C)Oc1cccnc1N(C)C1CCN(Cc2ccccc2)CC1
inactive: all assays above

O=c1ccc2[nH]cc(C3=CCNCC3)c2[nH]1
inactive: all assays above
